We go through 53 compounds from ChEMBL document CHEMBL1857833, “Screening and optimization of specific chemical series against human African Trypanosomiasis (HAT)”.

Structures are written as SMILES. In all, about 4,400 compounds went through this assay and about 390 (8.9%) showed an effect of 50% or more. The list comes from a sample in which strong results are over-represented; it also holds similar structures and randomly drawn compounds.

This assay deals with Trypanosoma brucei. The experiment in a line: DNDI: Inhibition of Human African Trypanosomiasis, SBRI 427, in vitro at 2 ug.mL-1. The assay is classed as functional.
The term % inhibition denotes the relative decrease from the control value, in per cent. On to `CCOc1ccc(-c2nc(CN3CCN(C(=O)c4ccco4)CC3)co2)cc1`, for which the “% inhibition” value is recorded as 0%.
The value for `C=CCc1ccc(Oc2nc(C)ccc2/C(=N/O)NCC2CC2)c(OC)c1` was 44%; that for `Cc1ccc(/C(=N/O)NCC2CCCO2)c(Oc2cc(Cl)ccc2Cl)n1` (stereo not drawn) was 85%; that for `Fc1cccc(-c2nc(CN3CCN(c4ncccn4)CC3)co2)c1` was 6%.
The value for `CC(C)COc1ncccc1/C(=N/O)N(C)Cc1cccnc1` was -1%.
The value for `CCOc1ccc(-c2nc(CNCCCN(C)c3ccccc3)co2)cc1` was 42%; that for `COc1cc(C)ccc1Oc1nc(C)ccc1/C(=N/O)n1nc(C)cc1C` was -5%; that for `CC1CC(N/C(=N\O)c2cccnc2Oc2c(F)cccc2F)CC(C)(C)C1` (stereo not drawn) was 98%.
Turning to `C=CCN(Cc1coc(-c2ccccc2Cl)n1)C1CCCCC1`, the “% inhibition” value is on record as 13%.
Then `Cc1cccc(-c2nc(CNC34C[C@H]5C[C@@H](C3)C[C@@H](C4)C5)co2)c1`, with 35%; and `CCCCNCc1coc(-c2ccc(C(C)(C)C)cc2)n1`, with 99%.
Then `COc1ccc(-c2nc(CN(C)c3ccc(OC)cc3)co2)cc1`, with 6%; and `CC1CC(C)CN(/C(=N\O)c2cccnc2Oc2ccccc2)C1` (stereo not drawn), with 10%; and `Oc1ccc(-c2nc(CN(Cc3ccccc3)c3ccccc3)co2)cc1`, with 11%.
For `CCN(/C(=N\O)c1ccnc(Oc2ccc(F)c(Cl)c2)c1)C(C)C`, the “% inhibition” value worked out at 14%.
Then `O/N=C(\NC1CCc2ccccc21)c1ccnc(Oc2cccc3cnccc23)c1` (stereo not drawn), with 18%; and `Cc1ccc(/C(=N/O)NCC2CC2)c(Oc2ccc3ccccc3c2)n1`, with 17%; and `CCOc1ccccc1-c1nc(CNC23C[C@H]4C[C@@H](C2)C[C@@H](C3)C4)co1`, with 9%.
Consider `Cc1cc(C)cc(Oc2nc(C)ccc2/C(=N/O)NCCN2CCOCC2)c1`, for which the “% inhibition” value is 15%.
The value for `Brc1ccccc1-c1nc(CNC2CCN(Cc3ccccc3)C2)co1` (stereo not drawn) was -6%; that for `c1ccc(-c2nccn2Cc2coc(-c3cccc4ccccc34)n2)cc1` was -1%.
The value for `CC1CCCC(NCc2coc(-c3ccc(O)cc3)n2)C1C` (stereo not drawn) was -13%; that for `CCc1ccc(Oc2ncccc2/C(=N/O)NCc2cccnc2)cc1` was 3%; that for `FC(F)(F)Oc1ccc(CNCc2coc(-c3ccc(Br)cc3)n2)cc1` was 8%.
The value for `COc1ccc(-c2nc(CN(Cc3ccccn3)Cc3ccccn3)co2)cc1` was 46%; that for `O/N=C(\NCc1cccnc1)c1cccnc1Oc1ccccc1` was 8%.
With `CCN(Cc1coc(-c2cccc3ccccc23)n1)c1ccc2c(c1)OCO2`, the “% inhibition” value was 29%.
Then `COc1cc(CN(C)Cc2coc(-c3ccccc3C)n2)cc(OC)c1OC`, with -15%; and `CCC(CC)N/C(=N\O)c1ccc(C)nc1Oc1cccc(F)c1`, with 88%.
The value for `Cc1ccc(/C(=N/O)NCc2cccnc2)c(Oc2cccc(F)c2)n1` was 5%; that for `COc1cc(-c2nc(CN3CCC(Cc4ccccc4)CC3)co2)cc(OC)c1OC` was 6%.
Then `O/N=C(\NCC1CCCCC1)c1ccnc(Oc2ccc(F)c(Cl)c2)c1`, with 5%.
On to `CC(C)c1ccc(Oc2ncccc2/C(=N/O)NCC2CCCO2)cc1` (stereo not drawn), for which the “% inhibition” value was found to be 98%.
The value for `O/N=C(\NCc1cccs1)c1cccnc1OCC1CCCCC1` was -4%; that for `COc1cc(C)ccc1Oc1nc(C)ccc1/C(=N/O)Nc1ccccc1` was -6%.
Then `Cc1ccc(/C(=N/O)NCCN2CCCC2)c(Oc2ccc(F)cc2)n1`, with 91%; and `O/N=C(\NCc1c(F)cccc1F)c1cccnc1OCc1ccccc1`, with 23%; and `CCCCCCC(C)NCc1coc(-c2ccc(OC)cc2)n1` (stereo not drawn), with 65%.
The value for `Cc1ccc(CNCc2coc(-c3ccccc3Br)n2)o1` was 3%.
With `Oc1ccc(-c2nc(CN3CCN(Cc4ccccc4)CC3)co2)cc1`, the “% inhibition” value came out at 18%.
Take `Cc1cc(Oc2nc(C)ccc2/C(=N/O)N2CCN(c3ccccc3)CC2)cc(C(C)C)c1`: the “% inhibition” value came to 5%.
The value for `Cc1ccc(/C(=N/O)NC2CCc3ccccc32)c(Oc2c(F)c(F)cc(F)c2F)n1` (stereo not drawn) was 7%; that for `CCC(CC)NCc1coc(-c2ccc(OC)cc2)n1` was -11%.
The value for `O/N=C(/c1cccnc1OC1CCC1)N1CCN(c2ccc(F)cc2)CC1` was 7%; that for `CC1CC(C)CN(/C(=N\O)c2ccnc(Oc3ccc(F)c(F)c3)c2)C1` (stereo not drawn) was 5%.
Consider `CCOc1cccc(-c2nc(CNc3ccccc3C)co2)c1`, for which the “% inhibition” value amounted to 20%.
Then `CCOc1cccc(-c2nc(CNCc3cccc(OC)c3)co2)c1`, with -5%.
As to `Cc1cc(C)cc(Oc2ccc(/C(=N/O)NC3CC(C)CC(C)(C)C3)cn2)c1` (stereo not drawn), the “% inhibition” value is reported as 14%.
Consider `COc1ccc(CNCc2coc(-c3ccc(C(F)(F)F)cc3)n2)c(OC)c1`, for which the “% inhibition” value was found to be 11%.
Regarding `O/N=C(\NCC1CC1)c1cccnc1Oc1ccc2ccccc2c1`, the “% inhibition” value came to 99%.
As for `Cc1ccc(-c2nc(CNC[C@@H]3CCCO3)co2)cc1`, the “% inhibition” value stood at 12%.
Then `Cc1ccc(Oc2nc(C)ccc2/C(=N/O)NC2CCCCC2)c(C)c1`, with 100%; and `CCc1ccc(Oc2ncccc2/C(=N/O)n2ccnc2)cc1`, with 3%.
